Pf growth 96h: inhibits malaria parasite growth, 96 h | Potency, µM (top dose mostly 28.7 µM), for the others: at the highest dose activity change, negative = inhibition, actives largely listed as inhibitors | P. falciparum luciferase reporter growth, 96 h | 320,000 compounds, 6.9% hits; further: potency means the concentration at half of the fitted maximal effect; on the % scale 0 is the no-effect control and ±100 the full control effect
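P. falciparum expressing integrated firefly luciferase grown in erythrocytes (2% hematocrit, 0.05% parasitemia final) with compounds for 96 hours at 37 C, 5% CO2. Growth inhibition read as loss of luminescence after adding luciferase detection reagent.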
Shiga toxin inh: inhibitors of Shiga toxin in Vero cells | inhibition, % at 38.7 µM | 290,000 compounds, 9.2% hits | Vero cells, Shiga toxin protein synthesis inhibition reporter; in the data active means inhibition mostly above about 28%, no sharp cut-off; inactive means mostly below about 43%; further: 0% is about no effect
NS1 inh: blocks influenza NS1 protein function. AID 2326. Potency, µM (highest dose often 46.1 µM), inactives show at the highest dose activity, positive = more growth. 270,000 compounds, 0.4% hits; calls by dose curve; further: potency means the concentration at half of the fitted maximal effect; actives are rising curves; nearly all actives have a fitted effect of over 50% in size
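A cell-based growth assay was used: compounds that relieve NS1-induced slow growth of budding yeast raise OD600. Assay medium was yeast nitrogen base with ammonium sulphate and -URA supplement, pH 6.0, with 2% galactose.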
Pf growth 48h: inhibits P. falciparum growth in the first generation, 48 h; P. falciparum luciferase growth in erythrocytes, 48 h; Potency, µM (titrated, usually from 28.7 µM), for inactives: top-dose activity change, negative = inhibition, usual class: inhibitors; 310,000 compounds, 5.9% hits; further: potency means the concentration at half of the fitted maximal effect; on the % scale 0 is the no-effect control and ±100 the full control effect
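Parasite viability was followed by luminescence of a genomically integrated firefly luciferase. Cultures held 0.1% parasitemia at 2% hematocrit (final), incubated under 5% CO2 at 37 C.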
CHX counter: counter-screen for Shiga toxin inhibitors: cycloheximide protein synthesis inhibition; cell reporter, cycloheximide protein synthesis inhibition counterscreen; max response, %; 300,000 compounds, 12% hits; in the data active means max response mostly above about 13%, no sharp cut-off; inactive means mostly below about 14%; further: read at 38.3 µM for the half of the compounds with a filed dose; 0% is about no effect
Active calls of the source: *; i = inactive; u = inconclusive; x = not tested or not shown; [ ] = dose if it differs, or a comment. Hits are enriched below; roughly 21% of the tested compounds scored in any of these assays. Unless noted, the call rests on the fitted dose curve; in most records, active means well fitted inhibition curve with a large enough effect; inconclusive means small, poorly fitted or top-dose-only effect, or another doubt; inactive means no such curve, though single readings can be large or run the other way.

SMILES | Pf growth 96h | Shiga toxin inh | NS1 inh | Pf growth 48h | CHX counter
COc1ccccc1C1CN(c2ccccc2)N=C1c1cccs1 (stereo not given) | -101% | -11 | 23% | x | 6
Cc1cc(Br)c(OCc2ccc(C(=O)N/N=C/c3ccc[nH]3)cc2)c(Br)c1 | 10µM* | x | x | 2.6µM* | x
O=C(NCc1nc2ccccc2[nH]1)c1ccc([N+](=O)[O-])cc1 | -30% | -5 | x | -3% | -4
CCOC(=O)c1ccc(NC(=O)C2CCCN(S(=O)(=O)c3ccc(F)cc3)C2)cc1 (stereo not given) | 8.3µM* | -16 | 17% | x | -3
Cn1ccc(C(=O)OCC(=O)Nc2cccc3ccccc23)n1 | u | 4 | x | 23% | -4
O=C(NCc1ccccn1)C(=O)NCC1OCCCN1S(=O)(=O)c1cc(F)ccc1F (stereo not given) | 13% | -28 | -2% | 6% | 7
Cn1c(N=NC(=O)c2ccccc2)c(O)c2ccccc21 | 222% | 33* | -20% | 167% | 43*
CCOC(=O)/C(C#N)=C/c1c(N2CCN(Cc3ccc4c(c3)OCO4)CC2)nc2c(C)cccn2c1=O | u | -7 | 5% | 3.7µM* | -3
Cc1cc(C)nc(SCc2ccc(Br)cc2)n1 | u | x | -42% | u | 4
CC1CCCN(CC(O)COC(c2ccccc2)c2ccccc2)C1 (stereo not given) | u | -3 | x | u | 1
CN(CCNC(=O)c1ccc(CS(=O)(=O)c2c(Cl)cccc2Cl)o1)CCc1ccccc1 | 18% | -9 | 5% | u | 1
CC(C)c1ccc(/C=C(\c2nc3ccccc3[nH]2)S(=O)(=O)c2ccccc2)cc1 | 2.3µM* | 23 | -5% | 5.9µM* | 18*
CCCCN(C)CCCNC(=O)C1(O)c2ccccc2NC(=O)N1c1ccc(Cl)cc1 (stereo not given) | 4.1µM* | -4 | 2% | 3%[0.00184 µM] | -3
N#Cc1ccc(OCC(O)CN2CCN(C(c3ccccc3)c3ccccc3)CC2)cc1 (stereo not given) | 12µM* | -6 | -23% | u | -4
Cc1ccc(-c2nnc(SCc3nc4ccccc4[nH]3)n2Cc2ccco2)cc1 | u | -10 | 15% | u | 5
CC(C)CCn1c(=O)[nH]c2ccccc21 | 15% | 1 | 2% | 1% | -1
Cc1ccc(Nc2nc(-c3sc(NC(=O)c4ccc([N+](=O)[O-])cc4)nc3C)cs2)cc1 | 2.6µM* | -6 | -2% | 9.3µM* | 1
CCn1ccnc1CNC(=O)C1CCC(=O)N(Cc2ccccc2F)C1 (stereo not given) | 12µM* | -4 | 4% | -1% | -1
O=C(Nc1ccncc1)c1ccc(Cl)c(S(=O)(=O)N2CCCC2)c1 | u | x | x | 12µM* | x
O=[N+]([O-])c1ccc(C2CCCC/C2=N/OCc2ccc(F)cc2)c([N+](=O)[O-])c1 (stereo not given) | u | 11 | -3% | 12µM* | 7
S=C(Nc1cccnc1)Nc1cccc2cnccc12 | 1% | -14 | x | 6% | 1
COc1ccc(CN2C(=NC(=O)C3CCCO3)SC3CS(=O)(=O)CC32)cc1OC (stereo not given) | 61% | -7 | -5% | 4% | -7
Cc1cc(NC(=O)c2noc3c2CCCC3)no1 | 24% | 31* | -6% | 67% | 22*
O=C(Nc1ccc(Cl)cc1)C1CC2CCCC(C1)C2=O (stereo not given) | -20% | -6 | -4% | -10% | -2
Cc1nc(-c2nc(-c3c(C(=O)NN)noc3C)cs2)cs1 | 259% | 66* | x | 204% | 28*
SMILES | Pf growth 96h | Shiga toxin inh | NS1 inh | Pf growth 48h | CHX counter
COc1ccc(-c2cc(C(=O)OCC(=O)N(C)C3CCS(=O)(=O)C3)c3ccccc3n2)cc1OC (stereo not given) | -3% | 52 | x | 41% | 17*
CCOc1ccc(/C=C2\CCc3ccccc3C2=O)cc1 | i | 71* | -2% | 25% | 30*
CCC1CCCCN1C(=O)Cn1c(=O)oc2ccccc21 (stereo not given) | x | -16 | -3% | 1% | 2
Nc1cc(C(F)(F)F)ccc1Nc1ccccc1 | 0% | 77* | x | 6% | 28*
O=C(CCCc1c[nH]c2ccccc12)NCc1cccs1 | 15% | 15 | x | 11% | -1
Cc1ccccc1N1C(=O)c2cc(N)ccc2N/C1=C\F | u | x | x | -7% | x
Cc1ccc(C)n1-c1cccc(NC(=O)c2ccccc2)c1 | 13% | 38* | 10% | u | 19*
O=C(c1cc(-c2cccs2)nn1-c1ccccc1)N1CCN(S(=O)(=O)c2ccccc2)CC1 | 4.1µM* | x | x | 10µM* | x
